Only some compounds are listed: those with a hit (about 4.7% of all), similar ones and a draw of the others.
VHR inh abs – inhibitors of human VHR1 phosphatase (DUSP3); P51452; inhibition, % at 13.3 µM; recombinant VHR phosphatase, pNPP absorbance; actives 0.52% (n = 290,000); in the data active = inhibition above about 50%
Target sequence (P51452 whole entry, looked up): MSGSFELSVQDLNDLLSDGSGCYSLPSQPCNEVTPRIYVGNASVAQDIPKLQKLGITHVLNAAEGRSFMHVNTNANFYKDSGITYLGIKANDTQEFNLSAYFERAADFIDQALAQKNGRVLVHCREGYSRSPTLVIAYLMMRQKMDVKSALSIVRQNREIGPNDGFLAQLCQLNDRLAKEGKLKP
GDH-TPI counter – GDH-TPI coupled enzyme inhibition counter-screen. actives 1.2% (n = 360,000). GDH-TPI coupled enzyme counterscreen, NADH absorbance. AID 588335. inhibition, % at 4.8 µM;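 note: 0% = DMSO wells and 100% = wells lacking the enzyme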
Mtb FBA inh – inhibitors of M. tuberculosis fructose-bisphosphate aldolase; P9WQA3; purified M. tuberculosis FBA, fluorescence read-out; inhibition, % at 1 µM; actives 2.3% (n = 360,000); AID 588726; in the data active = inhibition above about 27%;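 note: 0% = vehicle and 100% = reference inhibitor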
Target sequence (P9WQA3 whole entry, looked up): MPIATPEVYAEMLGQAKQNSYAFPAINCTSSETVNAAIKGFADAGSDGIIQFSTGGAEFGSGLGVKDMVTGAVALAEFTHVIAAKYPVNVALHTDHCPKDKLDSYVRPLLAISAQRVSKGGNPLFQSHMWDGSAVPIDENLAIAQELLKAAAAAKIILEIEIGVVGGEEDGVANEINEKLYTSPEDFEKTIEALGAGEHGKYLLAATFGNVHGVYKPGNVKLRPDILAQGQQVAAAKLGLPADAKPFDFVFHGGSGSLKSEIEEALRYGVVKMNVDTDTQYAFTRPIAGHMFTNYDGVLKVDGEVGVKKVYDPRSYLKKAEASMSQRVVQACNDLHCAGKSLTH
SARS 3CLpro inh – SARS-CoV 3CLpro protease inhibition | P0C6X7 | recombinant SARS-CoV 3CLpro, quenched FRET peptide cleavage | inhibition, % at 6 µM | actives 0.14% (n = 290,000); in the data active = inhibition above about 12%
RecA intein inh – blocks M. tuberculosis RecA intein splicing. P9WHJ3. cell-free RecA intein splicing, fluorescence. inhibition, % (test concentration not listed). actives 0.75% (n = 290,000); in the data active = inhibition above about 30%;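 note: 0% = vehicle wells and 100% = reference inhibitor control wells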
CCHFV vOTU inh – blocks the CCHF virus ovarian tumor domain protease; inhibition, % at 11.5 µM; actives 0.55% (n = 370,000); CCHFV vOTU protease, Pep-AMC fluorescence; AID 651958; note: 0% = vehicle wells with enzyme and 100% = no enzyme wells
An asterisk follows results filed as active; ! = a repeat was not active. Cut-off read from the data, not from the text of the source, unless noted: active = inhibition above about 30%; inactive = the rest.

What do the screens show for `Cc1ccc(S(=O)(=O)NCc2ccc(C(=O)NCCCN3CCC(Cc4ccccc4)CC3)cc2)cc1`?
VHR inh abs: 15; GDH-TPI counter: -7; Mtb FBA inh: -4; SARS 3CLpro inh: 0; RecA intein inh: 3; CCHFV vOTU inh: -8

What do the screens show for `CC1(C)CC(=O)C(N=Nc2ccc(S(=O)(=O)N3CCOCC3)cc2)=C(O)C1`?
VHR inh abs: 16; GDH-TPI counter: 15; Mtb FBA inh: -4; SARS 3CLpro inh: 5; RecA intein inh: 0; CCHFV vOTU inh: 4

How did CC/C(=N/NC(=O)c1ccc2c(c1)OCO2)c1ccccc1O do in these assays?
GDH-TPI counter: 6; Mtb FBA inh: 1; RecA intein inh: 8; CCHFV vOTU inh: 1

How did COc1ccc(CN(C)C(=O)CCl)cc1 do in these assays?
VHR inh abs: 16; GDH-TPI counter: -7; Mtb FBA inh: 0; SARS 3CLpro inh: -3; CCHFV vOTU inh: -6

Results for COc1ccc(/C=N/NC(=O)c2cccnc2)c(C(=O)O)c1OC ?
VHR inh abs: -7; GDH-TPI counter: 32*; Mtb FBA inh: -2; SARS 3CLpro inh: 3; RecA intein inh: -2; CCHFV vOTU inh: 6

How did Cc1cc(-c2ccccc2)nc(N/N=C/c2ccc(N(C)C)cc2)n1 do in these assays?
GDH-TPI counter: 31*; Mtb FBA inh: 0; RecA intein inh: -2; CCHFV vOTU inh: 8

Results for Cn1c(=O)[nH]c(=O)c2c1nc(SCC(N)=O)n2Cc1cccc(Br)c1 ?
VHR inh abs: 52*; GDH-TPI counter: 0; Mtb FBA inh: 0; SARS 3CLpro inh: 2; RecA intein inh: 2; CCHFV vOTU inh: 12

How did CCc1nn2c(N)c(/C=C3\C=Nc4ccccc43)c(=O)nc2s1 do in these assays?
VHR inh abs: 43; GDH-TPI counter: 33*!; Mtb FBA inh: 3; SARS 3CLpro inh: 4; RecA intein inh: -1; CCHFV vOTU inh: 1

Results for O=C1C(C=Nc2ccccc2O)=C(O)c2ccccc21 ?
VHR inh abs: 43; GDH-TPI counter: 6; Mtb FBA inh: -13; SARS 3CLpro inh: -4; RecA intein inh: -3; CCHFV vOTU inh: 0

What do the screens show for `O=C(COC(=O)COc1cccc(Br)c1)Nc1ccc(F)cc1F`?
GDH-TPI counter: 6; Mtb FBA inh: -1; CCHFV vOTU inh: 1

How did C=CCc1cccc2cc(C(=O)Nc3ccc(F)cc3)c(=O)oc12 do in these assays?
VHR inh abs: 1; GDH-TPI counter: 4; Mtb FBA inh: -1; SARS 3CLpro inh: -1; RecA intein inh: 0; CCHFV vOTU inh: 11

How did CC(C)CNC(=O)OCc1cn(Cc2cccc(F)c2)nn1 do in these assays?
CCHFV vOTU inh: -4

What do the screens show for `COc1cc(/C=C(/C#N)C(=O)Nc2ccccc2)ccc1OCc1ccc(C(=O)O)cc1`?
VHR inh abs: 18; GDH-TPI counter: 17; Mtb FBA inh: 4; SARS 3CLpro inh: 0; RecA intein inh: 1; CCHFV vOTU inh: 1

Results for O=C(NC(=S)NNC(=O)c1ccccc1O)c1cccc([N+](=O)[O-])c1 ?
VHR inh abs: 27; GDH-TPI counter: 8; Mtb FBA inh: 1; SARS 3CLpro inh: 1; RecA intein inh: 30; CCHFV vOTU inh: -7

Results for Cc1ccc(S(=O)(=O)NC(C)CCc2ccccc2)cc1 (stereo unspecified) ?
VHR inh abs: 18; GDH-TPI counter: -1; Mtb FBA inh: -4; SARS 3CLpro inh: 3; RecA intein inh: 3; CCHFV vOTU inh: 31*

What do the screens show for `CCN(CC)c1ccc(/C=N/NC(=O)CCC(=O)NCc2ccccc2)c(O)c1`?
VHR inh abs: -4; GDH-TPI counter: 40*; Mtb FBA inh: 5; SARS 3CLpro inh: 0; RecA intein inh: -5; CCHFV vOTU inh: 8

Results for Cc1ccsc1/C=C(\C#N)C(=O)NCc1ccco1 ?
VHR inh abs: -1; GDH-TPI counter: 32*; Mtb FBA inh: -4; SARS 3CLpro inh: 6; RecA intein inh: -4; CCHFV vOTU inh: -2

How did Cc1[nH]n(-c2ccccc2)c(=O)c1C(c1ccccc1[N+](=O)[O-])C(C#N)C#N (stereo unspecified) do in these assays?
VHR inh abs: 23; GDH-TPI counter: 2; Mtb FBA inh: 0; SARS 3CLpro inh: -3; RecA intein inh: 64*; CCHFV vOTU inh: 3

What do the screens show for `CCn1c(-c2ccc(N(C)C)cc2)nc2ccccc21`?
VHR inh abs: 24; GDH-TPI counter: 17; Mtb FBA inh: active; SARS 3CLpro inh: 4; RecA intein inh: 2; CCHFV vOTU inh: -67

What do the screens show for `O=C(N/N=C/c1ccc([N+](=O)[O-])cc1)c1ccc2nc[nH]c2c1`?
VHR inh abs: -4; GDH-TPI counter: 37*; Mtb FBA inh: -3; SARS 3CLpro inh: 1; RecA intein inh: 2; CCHFV vOTU inh: 19

What do the screens show for `NS(=O)(=O)c1ccc(CCNC(=O)C2CCC(Cn3c(=S)[nH]c4ccccc4c3=O)CC2)cc1` (stereo unspecified)?
VHR inh abs: 19; GDH-TPI counter: -3; Mtb FBA inh: -7; SARS 3CLpro inh: -3; RecA intein inh: 0; CCHFV vOTU inh: 7

How did CC(=O)Nc1nc2n(n1)C(c1ccc(Cl)cc1)C=C(C)N2 (stereo unspecified) do in these assays?
VHR inh abs: 8; GDH-TPI counter: 12; Mtb FBA inh: 119*; SARS 3CLpro inh: 1; RecA intein inh: -82; CCHFV vOTU inh: -58

What do the screens show for `C[C@@H]1CCCCO[C@H](CN(C)C(=O)C2CCCCC2)[C@@H](C)CN([C@H](C)CO)C(=O)c2cc(NS(=O)(=O)c3cccs3)ccc2O1`?
CCHFV vOTU inh: -4

Results for C/C(=N\Nc1ccc2nncn2n1)c1cccs1 ?
VHR inh abs: 20; GDH-TPI counter: 35*; Mtb FBA inh: 2; SARS 3CLpro inh: 2; RecA intein inh: -2; CCHFV vOTU inh: -4

What do the screens show for `CCOC(=O)/C(C#N)=C/c1c(N2CCN(c3ccc(OC)cc3)CC2)nc2c(C)cccn2c1=O`?
VHR inh abs: 16; GDH-TPI counter: 9; Mtb FBA inh: 0; SARS 3CLpro inh: -1; RecA intein inh: -2; CCHFV vOTU inh: 3

How did O=C(COc1ccccc1)N=C1SC2CS(=O)(=O)CC2N1Cc1ccccc1 (stereo unspecified) do in these assays?
VHR inh abs: 60*; GDH-TPI counter: 0; Mtb FBA inh: -2; SARS 3CLpro inh: 2; RecA intein inh: 3; CCHFV vOTU inh: 8

Results for O=C(CSc1ncnc2c1nnn2Cc1ccccc1F)NCC1CCCO1 (stereo unspecified) ?
VHR inh abs: 18; GDH-TPI counter: 2; Mtb FBA inh: -3; SARS 3CLpro inh: -2; RecA intein inh: 50*; CCHFV vOTU inh: -11

How did CCn1cc(CNC(=O)c2ccc(C)s2)cn1 do in these assays?
VHR inh abs: 57*; GDH-TPI counter: 2; Mtb FBA inh: 1; SARS 3CLpro inh: 3; RecA intein inh: -1; CCHFV vOTU inh: -5

Results for Cc1cc(Sc2nnc(/N=C/N(C)C)s2)c2ccccc2n1 ?
VHR inh abs: -1; GDH-TPI counter: 15; Mtb FBA inh: 0; SARS 3CLpro inh: 5; RecA intein inh: 36*; CCHFV vOTU inh: -1

How did Cc1nn(C(C)(C)C)c(NC(=O)c2ccccc2)c1C#N do in these assays?
VHR inh abs: 3; GDH-TPI counter: 16; Mtb FBA inh: 0; SARS 3CLpro inh: -9; RecA intein inh: 3; CCHFV vOTU inh: -17

Results for NC(=O)c1ccsc1NC(=O)c1ccc([N+](=O)[O-])o1 ?
GDH-TPI counter: 4; Mtb FBA inh: -4; CCHFV vOTU inh: 8

Source: PubChem BioAssay
